The molecules below were run against Solute carrier family 2, facilitated glucose transporter member 1 (Homo sapiens) (UniProt P11166) (assay: ST_JUDE_LEISH: Cytotoxicity at 2uM final concentration against transgenic Leishmania Mexicana promastigotes LmGLUT1 that are glucose transport deficient and complemented with the human glucose transporter GLUT1. Activity is measured by DNA content using SYBR green in vitro).
Solute carrier family 2, facilitated glucose transporter member 1 (Homo sapiens), sequence (P11166 whole entry): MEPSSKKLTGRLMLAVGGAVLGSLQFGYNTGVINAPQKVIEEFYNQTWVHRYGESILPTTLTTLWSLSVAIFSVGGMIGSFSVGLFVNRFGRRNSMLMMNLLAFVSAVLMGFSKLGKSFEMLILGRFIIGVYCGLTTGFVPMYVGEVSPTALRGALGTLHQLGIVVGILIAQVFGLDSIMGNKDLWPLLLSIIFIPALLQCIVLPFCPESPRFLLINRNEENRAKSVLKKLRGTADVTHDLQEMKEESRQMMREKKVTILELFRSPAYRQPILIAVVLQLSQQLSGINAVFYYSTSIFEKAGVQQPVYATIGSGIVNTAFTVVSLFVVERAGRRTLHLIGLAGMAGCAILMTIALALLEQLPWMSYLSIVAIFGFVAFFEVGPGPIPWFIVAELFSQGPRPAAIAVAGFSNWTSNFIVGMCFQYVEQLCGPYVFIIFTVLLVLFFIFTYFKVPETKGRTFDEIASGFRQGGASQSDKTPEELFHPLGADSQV
Type: functional
`Cc1[nH]cnc1CSCCNC(=N)NCCCCCCCCNC(=N)NCCSCc1nc[nH]c1C` was tested, and the inhibition was -1.07%.
For `COc1ccc2c(c1C1CCN(CCCCNC(=O)c3ccc(NC(=O)c4ccc(Cl)cc4)cc3)CC1)CCCC2`, the inhibition was -1.16%.
In the case of `NC(=O)c1cccc(C(=O)Nc2cccc(-c3cccc(-c4nc5ccccc5[nH]4)c3)c2)c1`, the inhibition is reported as 5.87%.
With `Cc1ccc(NC(=O)c2ccc3nccnc3c2)cc1OC1CCN(Cc2ccc(F)cc2)CC1` the inhibition was 10.6%.
Molecule `O=C(/C=C/c1ccccc1Cl)Nc1ccc(Br)c(OCCN2CCN(CCN3CCCC3)CC2)c1` has an inhibition of 4.13%.
Molecule `CCNC(=O)NC1CCN(Cc2c(-c3cccs3)nc3ccccc3c2C(=O)N[C@@H](C)C2CCCCC2)CC1` has an inhibition of 2.27%.
Work on `O=C(NCC1CC1)C1Cc2c([nH]c3ccc(Br)cc23)C2(CCN(CCc3ccccc3)CC2)N1` (stereo not given) yielded an inhibition of 1.43%.
In the case of `CC(C)C1c2ccc(O)cc2CC2C(=O)N(C3CCCCC3)C(=O)N21` (stereo not given), the inhibition is reported as -1.04%.
`CCN(CC)CCN(Cc1ccc(-c2ccc(C(F)(F)F)cc2)cc1)C(=O)Cn1c(CCc2cccc(F)c2F)nc(=O)c2sccc21` was tested, and the inhibition was 0.1%.
In the case of `Nc1ncc(-c2ccccc2)cc1-c1nc2cc(Cl)c(F)cc2[nH]1`, the inhibition is reported as 7.29%.
`CN(C)CCN(C)Cc1ccc(-c2cccc(NC(=O)c3cccc(C#N)c3)c2)cc1` gave an inhibition of 15.4%.
`COc1ccc2c(c1CNCCCCCCNCc1c(OC)ccc3c1CCCC3)CCCC2` was tested, and the inhibition was 11.1%.
`O=S(=O)(NCCN1CCCC1)c1ccc(-c2ccc(CNCc3ccsc3)cc2)cc1` showed an inhibition of 13.4%.
`O=C(CCc1c[nH]cn1)Nc1cccc(-c2ccc(-c3nc4ccccc4[nH]3)cc2)c1` gave an inhibition of 6.89%.
With `COc1cc(F)c2nccc([C@@H](O)CN3CCC(NCc4nc5cccc(F)c5[nH]4)CC3)c2c1` the inhibition was 6.27%.
`Cc1ccc2nc(N/C(N)=N/C(=O)NC3CCCCC3)nc(C)c2c1` gave an inhibition of 3.24%.
Work on `COc1csc2cc(Br)ccc12` yielded an inhibition of 1.01%.
`CCCCc1ccc(C(=O)Nc2ccc3nc(N4CCN(CC)CC4)cc(C)c3c2)cc1` showed an inhibition of -2.18%.
`Cc1cc(CN2CC[C@H](NC(=O)c3ccc(Cl)c(Cl)c3)C2)ccc1OC1CCN(Cc2ccccc2)CC1` showed an inhibition of 11%.
For `COc1ccc(C2=C(Nc3ccc4oc5ccccc5c4c3)c3ccccc3C2=O)cc1`, the inhibition was 0.72%.
`Cc1ccc(Nc2nc(C)cc(Nc3cccc(C#N)c3)n2)cc1` showed an inhibition of 42.3%.
`Cc1cc(Cl)c(S(=O)(=O)NC(C)(C)C)cc1OCC(=O)NC1CCCCC1` showed an inhibition of -0.97%.
Molecule `Fc1ccc(COc2ccc(Nc3ncnc4ccc(I)cc34)cc2Cl)cc1` has an inhibition of 20.3%.
`CC(=O)Nc1ncc(C(=O)Nc2cccc(-c3cccc(-c4nc5cccc(C)c5[nH]4)c3)c2)s1` was tested, and the inhibition was 3.02%.
`COc1ccc(-c2cccc(NC(=O)c3cccc(C#N)c3)c2)cc1CN1CCCC1` showed an inhibition of 12.1%.

— ChEMBL document CHEMBL3433997, “St. Jude Leishmania screening dataset” (2016)
